Data as given in PubChem BioAssay (EPA / NIEHS).
“And” between values parts separate entries of the source, which are not always exact repeats. Equal values may be shown once. The source made the active and inactive calls. The calls were made as follows: active = hit-call score of the fitted dose curve at least 0.9, where 1 is the maximum; inactive = score below 0.9.

Read-out: urokinase plasminogen activator (uPA), PLAU (gene 5328)
Assay: BSK_BE3C_uPA: BioMAP Diversity Plus: BE3C Assay for urokinase plasminogen activator (uPA) Biomarker Activity (AID 2283038)
Conditions: primary human bronchial epithelial cells; actives raise or lower the signal
Experimental: BSK_BE3C is a cell-based, multiplexed-readout assay that uses bronchial epithelial cell, a human lung primary cell, with measurements taken at 24 hours after chemical dosing in a 96-well plate.BSK_BE3CA is an assay component measured in the BSK_BE3C assay. It measures uPA antibody related to regulation of gene expression using ELISA technology.Data from the assay component BSK_BE3CA was analyzed into 1 assay endpoint. This assay endpoint, BSK_BE3CA, was analyzed with bidirectional fitting relative to DMSO as the negative control and baseline of activity. Using a type of binding reporter, gain or loss-of-signal activity can be used to understand changes in the signaling as they relate to the gene PLAU. Furthermore, this assay endpoint can be referred to as a primary readout, because this assay has produced multiple assay endpoints where this one serves a signaling function. To generalize the intended target to other relatable targets, this assay endpoint is annotated to the protease intended target family, where the subfamily is serine protease.
The levels of cell surface (or secreted, indicated by the prefix "s") biomarker endpoints were measured by ELISA. Overt cytotoxicity to cells in confluent adherent cultures (all systems other than the BT system) was assessed by measuring total protein levels using sulforhodamine B (SRB) staining in parallel cultures at the time of biomarker measurements, indicated as SRB endpoints. For proliferation assays for adherent cell types, individual cell types are cultured at sub-confluence and relative cell numbers quantified by SRB staining at time points optimized for each system (48 h: 3C and CASM3C systems; 72 h: BT and HDF3CGF systems; 96 h: SAg system). SRB was performed by staining cells with 0.1% SRB after fixation with 10% TCA and reading wells at 560 nm.Viability and proliferation of PBMC (T cells) was quantified by Alamar Blue reduction for the SAg and BT systems. For PBMC viability (referred to as PBMC Cytotoxicity within the assay endpoint names), cells were plated (75,000/well in a 96-well plate) and then chemical samples added for 1 h before addition of activators, SEB and TSST-1 (20 ng/mL final concentration each). Cells were incubated for 90 h. Then, Alamar Blue (20 uL/well) (Invitrogen, Cat DAL1100) was added for 6 h, and the plates were read with a fluorescence microplate reader at 546/580 nm (excitation/emission). For PBMC proliferation, cells were plated and activated as above but incubated for only 16 h prior to addition of Alamar Blue. Plates were read after 6 h.

| Compound | outcome | AC50 |
| --- | --- | --- |
| O=C(O)COc1nc(Cl)c(Cl)cc1Cl | inactive | – |
| Cc1c(F)c(F)c(COC(=O)C2C(/C=C(\Cl)C(F)(F)F)C2(C)C)c(F)c1F (stereo not given) | inactive | – |
| COc1cnc(OC)n2nc(NS(=O)(=O)c3c(OCC(F)F)cccc3C(F)(F)F)nc12 | inactive | – |
| COC(=O)C=C(C)OP(=O)(OC)OC | inactive | – |
| Cc1ccc(-c2c(Cl)nc(C#N)n2S(=O)(=O)N(C)C)cc1 | inactive | – |
| CNC(=S)S | inactive | – |
| COC(=O)N(OC)c1ccccc1COc1ccn(-c2ccc(Cl)cc2)n1 | inactive | – |
| CCCC1COC(Cn2cncn2)(c2ccc(Cl)cc2Cl)O1 (stereo not given) | inactive | – |
| CO/C=C(/C(=O)OC)c1ccccc1Oc1cc(Oc2ccccc2C#N)ncn1 | inactive | – |
| CS/C(C)=N/OC(=O)N(C)SN(C)C(=O)O/N=C(\C)SC | inactive | – |
| CC(C)C1(C)N=C(c2nc3ccccc3cc2C(=O)O)NC1=O (stereo not given) | inactive | – |
| C#CCOS(=O)OC1CCCCC1Oc1ccc(C(C)(C)C)cc1 (stereo not given) | – | 27 µM (active) |
| N#Cc1nn(-c2c(Cl)cc(C(F)(F)F)cc2Cl)c(N)c1S(=O)C(F)(F)F (stereo not given) | inactive | – |
| CCCCNC(=O)OCC#CI | – | 32 µM (active) and 30.6 µM (active) |
| N#CC(CCc1ccc(Cl)cc1)(Cn1cncn1)c1ccccc1 (stereo not given) | inactive | – |
| CON(C)C(=O)Nc1ccc(Cl)c(Cl)c1 | inactive | – |
| COc1ccc(C(c2ccc(OC)cc2)C(Cl)(Cl)Cl)cc1 | inactive | – |
| CC(C)(C)c1ccc(CSc2cnn(C(C)(C)C)c(=O)c2Cl)cc1 | inactive | – |
| CCNc1nc(Cl)nc(NCC)n1 | inactive | – |
| COP(N)(=O)SC (stereo not given) | inactive | – |

| Compound | outcome | AC50 |
| --- | --- | --- |
| COP(=S)(OC)Oc1nc(Cl)c(Cl)cc1Cl | inactive | – |
| CCc1nn(C)c(C(=O)NCc2ccc(C(C)(C)C)cc2)c1Cl | – | 30.6 µM (active) |
| CCOC(=O)C(Cl)Cc1cc(-n2nc(C)n(C(F)F)c2=O)c(F)cc1Cl (stereo not given) | inactive | – |
| CCOC(=O)CC(SP(=S)(OC)OC)C(=O)OCC (stereo not given) | inactive | – |
| CNC(=O)ON=CC(C)(C)SC | inactive | – |
| CCCCNC(=O)n1c(NC(=O)OC)nc2ccccc21 | inactive | – |
| Cc1cc(Cl)ccc1OCC(=O)O | inactive | – |
| COC(=O)c1ccccc1C(=O)OC | inactive | – |
| C=CCC1=C(C)[C@@H](OC(=O)[C@@H]2[C@@H](C=C(C)C)C2(C)C)CC1=O | – | 26.7 µM (active) |
| N#Cc1cc(Br)c(O)c(Br)c1 | inactive | – |
| OC(c1ccc(Cl)cc1)(c1cncnc1)c1ccccc1Cl (stereo not given) | inactive | – |
| CC(Oc1ccc(Cl)cc1Cl)C(=O)O (stereo not given) | inactive | – |
| O=C(O)c1nc(Cl)ccc1Cl | inactive | – |
| CCON=C(CC)C1=C(O)CC(c2c(C)cc(C)cc2C)CC1=O (stereo not given) | inactive | – |
| CN(C)C(=S)SSC(=S)N(C)C | – | 7.75 µM (active) |
| COc1nc(C)nc(NC(=O)NS(=O)(=O)c2ccccc2CCC(F)(F)F)n1 | inactive | – |
| Oc1ccccc1-c1ccccc1 | inactive | – |
| Fc1ccc(Oc2ccnc3cc(Cl)cc(Cl)c23)cc1 | – | 36.5 µM (active) |
| CC(C)Oc1cc(-n2nc(C(C)(C)C)oc2=O)c(Cl)cc1Cl | – | 27.6 µM (active) |
| CC1COC(Cn2cncn2)(c2ccc(Oc3ccc(Cl)cc3)cc2Cl)O1 (stereo not given) | – | 20 µM (active) |
